# Test results: PubChem BioAssay (NCI)
# This is part of a sample that, as a whole, favours compounds with a hit. Of some 83,000 tested, about 20% had one in any assay.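 For each line, cells grew in 96-well plates with the test compound present at a single concentration for 48 hours.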 Values without a mark were called inactive. The source made the active and inactive calls. How the source made its calls: active means growth percent below 10; inactive means the rest.
# How the values were obtained:
# Assay in all cases: NCI-60 one-dose screen, 48 h (100 = growth as untreated, 0 = no growth, -100 = all killed)
# Details in all cases: 10 µM unless noted
# SR leukemia = system: SR leukemia
# RPMI-8226 leukemia = system: RPMI-8226 leukemia
# OVCAR-8 ovarian = system: OVCAR-8 ovarian
# OVCAR-5 ovarian = system: OVCAR-5 ovarian
# OVCAR-4 ovarian = system: OVCAR-4 ovarian
# SK-OV-3 ovarian = system: SK-OV-3 ovarian
# IGROV1 ovarian = system: IGROV1 ovarian
# OVCAR-3 ovarian = system: OVCAR-3 ovarian
# HS 578T breast = system: HS 578T breast
# NCI/ADR-RES ovarian = system: NCI/ADR-RES ovarian
# T-47D breast = system: T-47D breast
# BT-549 breast = system: BT-549 breast
# MDA-MB-435 melanoma = system: MDA-MB-435 melanoma
# SW-620 colon = system: SW-620 colon
# MCF7 breast = system: MCF7 breast
# HCT-116 colon = system: HCT-116 colon
# HCC-2998 colon = system: HCC-2998 colon
# KM12 colon = system: KM12 colon
SMILES,growth (SR leukemia),growth (RPMI-8226 leukemia),growth (OVCAR-8 ovarian),growth (OVCAR-5 ovarian),growth (OVCAR-4 ovarian),growth (SK-OV-3 ovarian),growth (IGROV1 ovarian),growth (OVCAR-3 ovarian),growth (HS 578T breast),growth (NCI/ADR-RES ovarian),growth (T-47D breast),growth (BT-549 breast),growth (MDA-MB-435 melanoma),growth (SW-620 colon),growth (MCF7 breast),growth (HCT-116 colon),growth (HCC-2998 colon),growth (KM12 colon)
CCn1cc(C(=O)NN=C2CCCC2)c(=O)c2ccc(C)nc21,99.2%,92.7%,90%,94%,83.7%,91.2%,85%,94.3%,88.8%,89.8%,89%,83.5%,86.9%,93%,83.4%,89.1%,89.6%,94.7%
OB(O)c1ccsc1-c1nc2ccc3[nH]ncc3c2c2c1CCCC2,14.1%,60.3%,66.2%,92.1%,72.3%,15.3%,32.6%,85.2%,32.9%,75.6%,53.5%,47.1%,27%,22.7%,49.3%,26.4%,66%,38.1%
CCC(=C(c1ccc(OCCCN(C)C)cc1)c1ccc(OCCCN(C)C)cc1)c1ccc(Cl)cc1,-48.2% (active),-55.4% (active),-76.3% (active),-89.3% (active),-85.8% (active),-88.2% (active),-84.9% (active),-84.6% (active),-77.4% (active),-84.9% (active),-66.8% (active),-92.6% (active),-95.5% (active),-73.7% (active),-79.2% (active),-94% (active),-80.8% (active),-78.7% (active)
O=C1CCc2c(sc3[nH]c(=S)n(Cc4ccc(Cl)cc4)c(=O)c23)C1,17.9%,-25.5% (active),7.83% (active),11.7%,12.4%,-10.1% (active),23.3%,6.66% (active),5.06% (active),-0.97% (active),-3.14% (active),-10.1% (active),11.3%,16.5%,6.24% (active),5.99% (active),4.16% (active),-45.8% (active)
CCN(CC)CCOc1ccccc1C,111%,103%,102%,97.2%,111%,103%,109%,117%,119%,124%,98.3%,102%,106%,107%,100%,98.3%,107%,107%
CCCNNC(=O)/C=C/c1ccc(CNCCc2c(C)[nH]c3ccccc23)cc1,20.1% [2.5 µM],16.3% [2.5 µM],10.8% [2.5 µM],1.96% [2.5 µM] (active),41.6% [2.5 µM],0.0389% [2.5 µM] (active),9.05% [2.5 µM] (active),19.8% [2.5 µM],35.3% [2.5 µM],50% [2.5 µM],-7.33% [2.5 µM] (active),62.2% [2.5 µM],14% [2.5 µM],10.7% [2.5 µM],24.2% [2.5 µM],0.525% [2.5 µM] (active),13.3% [2.5 µM],28.8% [2.5 µM]
COc1cc(Cl)cc(-c2nn(C(=O)NS(=O)(=O)c3ccc(Cl)cc3)cc2-c2ccncc2)c1,80.5%,77.2%,27.5%,87.4%,16.5%,84.7%,82.6%,98.3%,73.3%,84.1%,90.8%,41.2%,87.5%,114%,102%,95.2%,99.3%,92.9%
C[C@@H]1O[C@@H](O[C@H]2[C@@H](OC(=O)[C@]34CCC(C)(C)C[C@H]3C3=CC[C@@H]5[C@@]6(C)C[C@H](O)[C@H](O[C@@H]7O[C@H](CO)[C@@H](O)[C@H](O)[C@H]7O)[C@@](C)(CO)[C@@H]6CC[C@@]5(C)[C@]3(C)C[C@H]4O)OC[C@@H](O)[C@@H]2O)[C@H](O)[C@H](O[C@@H]2OC[C@@H](O)[C@H](O[C@@H]3OC[C@](O)(CO)[C@H]3O[C@@H]3OC[C@@H](O)[C@H](O)[C@H]3O)[C@H]2O)[C@H]1O[C@@H]1OC[C@](O)(CO)[C@H]1O,67.5%,64%,98.8%,78.1%,42.5%,93.9%,86.4%,89.6%,97.9%,80.5%,49.8%,74.4%,52.1%,75.4%,68.9%,46.3%,-1.75% (active),66.5%
